Several values for one entry are separate records, joined by “and”; a condition that tells them apart may be missing. Equal values may be shown once. Results filed as inconclusive are left out. A structure can be active in one record and inactive in another. Activity calls are given as the source filed them. Unless noted, calls follow the shape of the dose curve; as a rule, active = well fitted curve in the direction sought with a large enough effect in the repeat runs; inconclusive = weak or mixed curves; inactive = no such curve, though single readings can be large; an effect the other way counts as inactive or inconclusive.
Tests used:
[1] = qHTS assay to identify small molecule antagonists of the estrogen receptor alpha (ER-alpha) signaling pathway using the BG1 cell line in the presence of 0.1 nM 17-beta-estradiol - cell viability counter screen (AID 1259241); also: nearly all actives have a fitted effect of over 40% in size
Method in brief: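 The cell line endogenously expresses full-length ER-alpha and carries four EREs driving luciferase. Cells are cultured 5 days hormone-free, treated 22 hr with compounds and 0.1 nM estradiol, then viability is read by fluorescence.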

[2] = qHTS assay to identify small molecule antagonists of the androgen receptor (AR) signaling pathway using the MDA cell line in the presence of 0.5 nM R1881 - cell viability counter screen (AID 1259242); also: nearly all actives have a fitted effect of over 45% in size
Method in brief: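 MDA-kb2 cells (MMTV-luciferase, AR/GR responsive) were treated with compounds plus 0.5 nM R1881 (final) for 16 hr at 37C, 0% CO2. Viability was then read in the same wells as live-cell protease fluorescence (CellTiter-Fluor, 30 min).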

[3] = molecular target: Estrogen receptor (Homo sapiens) (UniProt P03372); experiment: qHTS assay to identify small molecule antagonists of the estrogen receptor alpha (ER-alpha) signaling pathway using the BG1 cell line in the presence of 0.1 nM 17-beta-estradiol (AID 1259244); also: nearly all actives have a fitted effect of over 50% in size
Estrogen receptor (Homo sapiens), sequence (P03372 whole entry, looked up): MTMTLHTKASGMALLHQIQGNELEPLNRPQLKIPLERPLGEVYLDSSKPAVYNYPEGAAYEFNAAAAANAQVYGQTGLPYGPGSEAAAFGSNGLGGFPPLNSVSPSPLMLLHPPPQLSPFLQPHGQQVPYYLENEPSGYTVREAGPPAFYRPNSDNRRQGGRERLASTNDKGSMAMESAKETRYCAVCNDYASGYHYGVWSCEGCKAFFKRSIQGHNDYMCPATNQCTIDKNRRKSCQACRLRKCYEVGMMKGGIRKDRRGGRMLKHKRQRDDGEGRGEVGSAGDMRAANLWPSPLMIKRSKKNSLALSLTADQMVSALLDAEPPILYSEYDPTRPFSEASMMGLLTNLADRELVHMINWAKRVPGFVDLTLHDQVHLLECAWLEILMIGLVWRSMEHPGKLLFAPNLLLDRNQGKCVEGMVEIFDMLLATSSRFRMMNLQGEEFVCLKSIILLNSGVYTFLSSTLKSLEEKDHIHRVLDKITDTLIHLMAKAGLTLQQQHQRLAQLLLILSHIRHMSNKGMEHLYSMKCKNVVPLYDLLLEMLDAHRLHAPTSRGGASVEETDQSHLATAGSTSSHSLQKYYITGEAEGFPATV
Method in brief: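 VM7Luc4E2 cells (endogenous full-length ER-alpha, 4×ERE-luciferase), kept 5 days in phenol red-free, charcoal-stripped FBS medium; 4,000 cells/well. Compounds added with 0.1 nM (final) 17beta-estradiol, 22 hr at 37C; luminescence read with ONE-Glo after 30 min.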

[4] = qHTS assay to identify small molecule HDAC inhibitors (AID 1259364); also: nearly all actives have a fitted effect of over 45% in size; also: potency is read from the fitted curve at half-maximal effect; as to activity change, negative = inhibition: top concentration of the series differs between compounds
Method in brief: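 Wild-type HCT-116 cells, plated overnight at 37 C, exposed to compounds 2 hr at 37 C; luminogenic HDAC-Glo substrate then added 30 min at room temperature. Luminescence reports relative endogenous class I/II HDAC activity.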

[5] = qHTS assay to identify small molecule HDAC inhibitors - cell viability counter screen (AID 1259365); also: series mostly up to about 92 µM; nearly all actives have a fitted effect of over 50% in size
Method in brief: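 Viability readout: CellTiter-Glo luminescence. Wild-type HCT-116 cells, 2hr compound treatment following overnight attachment at 37 C.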

[6] = qHTS assay to identify small molecule agonists of the sonic hedgehog signaling (Shh) pathway - cell viability counter screen (AID 1259366); also: nearly all actives have a fitted effect of over 50% in size; also: potency is read from the fitted curve at half-maximal effect
Method in brief: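 Viability measured fluorometrically (CellTiter-Fluor, 1hr, 37C) in 3T3 Gli1-Luc reporter cells after 23hr compound exposure within a 24hr incubation at 37C/5% CO2.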

[7] = qHTS assay to identify small molecule antagonists of the sonic hedgehog signaling (Shh) pathway - cell viability counter screen (AID 1259367); also: nearly all actives have a fitted effect of over 55% in size; also: potency is read from the fitted curve at half-maximal effect
Method in brief: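 Seed 3T3 Gli1-Luc cells at 2,000 per well; incubate 4 hr; add compound in DMSO, then conditioned medium; incubate at 37C with 5% CO2; add CellTiter-Fluor after 23 hr; read fluorescence 1 hr later.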

[8] = qHTS assay to identify small molecule antagonists of the sonic hedgehog signaling (Shh) pathway (AID 1259369; calls by dose curve; also: nearly all actives have a fitted effect of over 45% in size; also: potency is read from the fitted curve at half-maximal effect)
Method in brief: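 NIH/3T3-derived Gli1-Luc reporter cells plated 4 h, dosed with compound, then stimulated with conditioned medium for 24 h at 37 C. Firefly luciferase luminescence read after 30 min with detection reagent at room temperature.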

[9] = molecular target: Estrogen receptor beta (Homo sapiens) (UniProt Q92731); experiment: qHTS assay to identify small molecule agonists of the estrogen receptor beta (ER-beta) signaling pathway (AID 1259377; active = well fitted activation curve with a large enough effect in the signal ratio in the repeat runs, not every such curve was filed as active; the % refers to the signal ratio)
Estrogen receptor beta (Homo sapiens), sequence (Q92731 whole entry, looked up): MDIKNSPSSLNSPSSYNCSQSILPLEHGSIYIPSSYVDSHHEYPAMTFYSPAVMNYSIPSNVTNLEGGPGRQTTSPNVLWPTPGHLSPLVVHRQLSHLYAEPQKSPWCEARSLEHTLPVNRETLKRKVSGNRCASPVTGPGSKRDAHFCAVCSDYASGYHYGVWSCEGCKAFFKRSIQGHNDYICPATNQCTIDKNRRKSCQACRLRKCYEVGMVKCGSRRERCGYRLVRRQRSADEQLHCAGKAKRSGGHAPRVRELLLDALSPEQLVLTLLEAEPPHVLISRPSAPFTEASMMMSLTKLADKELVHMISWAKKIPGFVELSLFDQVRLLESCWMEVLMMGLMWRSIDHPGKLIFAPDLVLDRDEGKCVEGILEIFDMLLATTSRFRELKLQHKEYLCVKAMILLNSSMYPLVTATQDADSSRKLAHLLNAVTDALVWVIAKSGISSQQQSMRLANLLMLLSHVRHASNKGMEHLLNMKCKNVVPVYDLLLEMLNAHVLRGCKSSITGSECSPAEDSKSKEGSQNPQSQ
Method in brief: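 A UAS-controlled beta-lactamase reporter in ER-beta-UAS-bla HEK293T cells reports receptor activation. Compounds act for 16 hr at 37C in 2% charcoal-stripped serum, and a FRET substrate is read by fluorescence after 2 hours.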

[10] = molecular target: Estrogen receptor beta (Homo sapiens) (UniProt Q92731); experiment: qHTS assay to identify small molecule antagonists of the estrogen receptor beta (ER-beta) signaling pathway (AID 1259378; active = well fitted inhibition curve with a large enough effect in the signal ratio in the repeat runs, not every such curve was filed as active; the % refers to the signal ratio)
Method in brief: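 ER-beta-UAS-bla HEK293T cells in 2% charcoal-stripped FBS medium treated with compound plus 1nM final 17-beta-estradiol for 16 hr at 37C. Beta-lactamase reporter read by FRET substrate fluorescence after 2 hours at room temperature.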

[11] = qHTS assay to identify small molecule agonists of the androgen receptor (AR) signaling pathway in the presence of an antagonist - cell viability counter screen (AID 1259379);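 also: MDA-kb2 human breast cancer cells carrying an MMTV luciferase reporter; series mostly up to about 92 µM; nearly all actives have a fitted effect of over 25% in size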
Method in brief: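 MDA-kb2 cells (MMTV-luciferase, AR/GR), 3,000/well, 5 h attachment, then 3.0 µM nilutamide (final) and compounds at 15 concentrations. Viability by CellTiter-Fluor fluorescence after 16 h at 37 °C, 0% CO2, in the reporter wells.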

[12] = qHTS assay to identify small molecule agonists of the estrogen receptor beta (ER-beta) signaling pathway - cell viability counter screen (AID 1259380); also: nearly all actives have a fitted effect of over 30% in size; also: potency is read from the fitted curve at half-maximal effect
Method in brief: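 ER-beta-UAS-bla HEK293T cells in medium with 2% charcoal-stripped FBS, pre-incubated 6 hr, then treated 16 hr at 37C. Cytotoxicity read in the same wells by CellTiter-Glo luminescence after 30 min at room temperature.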

[13] = qHTS assay to identify small molecule antagonists of the estrogen receptor beta (ER-beta) signaling pathway - cell viability counter screen (AID 1259382); also: nearly all actives have a fitted effect of over 55% in size; also: potency is read from the fitted curve at half-maximal effect; as to activity change, negative = cytotoxicity: series mostly up to about 92 µM
Method in brief: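 ER-beta-UAS-bla HEK293T cells in 2% charcoal-stripped FBS medium, treated with compound plus 1 nM 17-beta-estradiol for 16 h at 37C. Viability read by CellTiter-Glo luminescence after 30 min at room temperature in the same wells.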

[14] = molecular target: Estrogen receptor (Homo sapiens) (UniProt P03372); experiment: qHTS assay to identify small molecule agonists of the estrogen receptor alpha (ER-alpha) signaling pathway in the presence of an antagonist (AID 1259383; calls by dose curve; also: top concentration of the series differs between compounds; nearly all actives have a fitted effect of over 15% in size)
Method in brief: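 VM7Luc4E2 cells express endogenous full-length ER-alpha with an ERE-luciferase reporter and were hormone-deprived for 5 days. Compounds at 15 concentrations were added with 10.0nM ICI-182,780 for 22hr at 37C. Luminescence was read with ONE-Glo.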

[15] = qHTS assay to identify small molecule agonists or antagonists of the thyroid stimulating hormone receptor (TSHR) signaling pathway - wild type cell line counter screen (AID 1259384; calls by dose curve)
Method in brief: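 Wild-type Hek293 cells, 800/well, 18 h at 37C, then compound with Ro20-1724 for 30 min RT. cAMP by HTRF (cAMP-d2/anti-cAMP cryptate), 1 h RT, fluorescence read. 15 concentrations, triplicates.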

[16] = molecular target: Thyrotropin receptor (Homo sapiens) (UniProt P16473); experiment: qHTS assay to identify small molecule antagonists of the thyroid stimulating hormone receptor (TSHR) signaling pathway (AID 1259385; calls by dose curve; also: nearly all actives have a fitted effect of over 20% in size)
Thyrotropin receptor (Homo sapiens), sequence (P16473 whole entry, looked up): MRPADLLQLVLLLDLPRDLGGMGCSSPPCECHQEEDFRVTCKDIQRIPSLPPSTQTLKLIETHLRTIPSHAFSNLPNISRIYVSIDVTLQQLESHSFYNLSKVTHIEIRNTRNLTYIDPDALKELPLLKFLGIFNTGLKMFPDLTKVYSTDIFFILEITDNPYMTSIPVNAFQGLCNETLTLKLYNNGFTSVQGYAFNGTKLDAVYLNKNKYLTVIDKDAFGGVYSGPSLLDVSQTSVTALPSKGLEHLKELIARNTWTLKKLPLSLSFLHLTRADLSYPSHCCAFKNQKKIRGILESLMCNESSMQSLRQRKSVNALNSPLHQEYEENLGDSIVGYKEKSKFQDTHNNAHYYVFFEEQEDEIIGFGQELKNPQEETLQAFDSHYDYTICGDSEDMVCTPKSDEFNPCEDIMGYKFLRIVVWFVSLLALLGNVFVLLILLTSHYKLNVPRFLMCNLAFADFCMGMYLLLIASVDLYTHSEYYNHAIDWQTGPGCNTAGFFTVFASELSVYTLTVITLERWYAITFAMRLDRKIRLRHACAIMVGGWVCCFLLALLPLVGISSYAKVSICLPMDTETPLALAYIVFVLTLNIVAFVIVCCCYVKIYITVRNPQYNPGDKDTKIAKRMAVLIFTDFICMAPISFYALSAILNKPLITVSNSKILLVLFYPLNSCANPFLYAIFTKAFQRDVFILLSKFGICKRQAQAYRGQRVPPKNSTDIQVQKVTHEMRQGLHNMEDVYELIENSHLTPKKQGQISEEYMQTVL
Method in brief: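 TSHR-HEK293 cells (800/well) plated 18 h, then compounds with Ro20-1724 and TSH at 1.5 ng/mL final, 30 min at room temperature. cAMP quantified by HTRF (cAMP-d2/anti-cAMP-cryptate, 1 h); 15 concentrations in triplicate.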

[17] = qHTS assay to identify small molecule agonists of the sonic hedgehog signaling (Shh) pathway (AID 1259368; calls by dose curve;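 also: NIH/3T3-derived 3T3Gli1-Luc cells carrying a stable Gli1-driven firefly luciferase reporter; series mostly up to about 92 µM; nearly all actives have a fitted effect of over 15% in size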)
Method in brief: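 NIH/3T3-derived 3T3Gli1-Luc cells with stably integrated Gli1-driven firefly luciferase, 2,000 cells/well, compounds added after 4 hr. Incubated 24 hr at 37C, 5% CO2; luminescence read after 30 min with luciferase reagent at room temperature.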

[18] = qHTS assay to identify small molecule phospholipidosis (PLD) inducers (AID 1259344; active = well fitted curve in the direction sought with a large enough effect; an effect the other way counts as inactive or inconclusive)
Method in brief: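 Quantitative HTS in HepG2: compound plus LipidTOX Red dye for 24 h, paraformaldehyde fixation with Hoechst 33342, widefield high-content imaging; amiodarone as positive and DMSO as negative control.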
% is scaled to controls: 0 for no effect and ±100 for the full control effect.

C=CC1(C)OC(=O)N(c2cc(Cl)cc(Cl)c2)C1=O (configuration not stated)
21.6 µM (active) and inactive: Potency [8]
active: Potency [12] 27.1 µM and 21.7 µM
54.2 µM (active) and inactive: Potency [7] | Potency [13]
inactive: outcome [1] | Potency [2] | Potency [3] | Potency [4] | outcome [5] | Potency [6] | Potency [9] | outcome [10] | Potency [11] | Potency [14] | outcome [15] | outcome [16]

CC(O)CCl (configuration not stated)
inactive: outcome [1] | Potency [2] | Potency [3] | Potency [4] | outcome [5] | Potency [6] | outcome [17] | Potency [9] | outcome [10] | Potency [11] | Potency [13] | outcome [15] | outcome [16]

NNCc1ccccc1
inactive: outcome [1] | Potency [2] | Potency [3] | outcome [5] | Potency [6] | Potency [7] | outcome [17] | Potency [11] | Potency [13] | outcome [15] | outcome [16]
active: Potency [4] 11.1 µM

N#CN
inactive: outcome [1] | Potency [2] | Potency [3] | Potency [4] | outcome [5] | Potency [6] | outcome [17] | Potency [8] | Potency [9] | outcome [10] | Potency [11] | Potency [12] | Potency [13] | Potency [14]

O=P(O)(O)CN(CP(=O)(O)O)CP(=O)(O)O
inactive: outcome [1] | Potency [2] | Potency [3] | Potency [4] | outcome [5] | Potency [6] | outcome [17] | Potency [8] | Potency [9] | outcome [10] | Potency [11] | Potency [12] | Potency [13] | Potency [14] | outcome [15] | outcome [16]

CC(=O)CN(CC(C)=O)N=O
inactive: outcome [1] | Potency [2] | Potency [3] | Potency [4] | outcome [5] | Potency [6] | Potency [7] | Potency [8] | Potency [9] | outcome [10] | Potency [11] | Potency [12] | Potency [13] | outcome [15] | outcome [16]

CC(C)(C)c1cc(O)ccc1O
inactive: outcome [1] | Potency [2] | Potency [3] | Potency [4] | outcome [5] | Potency [6] | Potency [7] | outcome [17] | Potency [11] | Potency [12] | Potency [13] | Potency [14]

CN(CCO)CCO
inactive: outcome [1] | Potency [2] | Potency [3] | Potency [4] | outcome [5] | Potency [6] | Potency [8] | Potency [9] | outcome [10] | Potency [12] | Potency [13] | Potency [14] | outcome [15] | outcome [16]

NCC1(CC(=O)O)CCCCC1
inactive: outcome [1] | Potency [2] | Potency [18] | Potency [4] | outcome [5] | Potency [6] | Potency [7] | outcome [17] | Potency [8] | Potency [11] | Potency [13] | outcome [15] | outcome [16]

Brc1c(Br)c(Br)c(Br)c(Br)c1Br
inactive: activity change, negative = cytotoxicity [1] -4.2% [at 8.39 µM] | viability change, negative = cytotoxic [2] 7.8% [at 8.39 µM] | activity change, negative = inhibition [3] 3.5% [at 8.39 µM] | activity change, negative = inhibition [4] 4.51% [at 8.39 µM] | activity change, negative = cytotoxicity [5] 1.6% [at 8.39 µM] | viability change, negative = cytotoxic [6] 2.28% [at 8.39 µM] | activity change, negative = inhibition [8] -28% [at 8.39 µM] | activity change, negative = cytotoxicity [11] 0.311% [at 8.39 µM] | activity change, negative = cytotoxicity [12] -3.01% [at 8.39 µM] | activity change, negative = cytotoxicity [13] -0.381% [at 8.39 µM] | activation [14] -2.37% [at 8.39 µM] | cAMP activity change [15] 7.95% [at 8.39 µM] | activity change, negative = inhibition [16] 0.318% [at 8.39 µM]

CC(C)(C)NC[C@H](O)c1ccc(O)cc1Cl
inactive: outcome [1] | Potency [2] | Potency [18] | Potency [4] | outcome [5] | Potency [6] | Potency [7] | outcome [17] | Potency [8] | Potency [12] | Potency [13] | outcome [16]

CCOP(=O)(CN(CCO)CCO)OCC
inactive: outcome [1] | Potency [2] | Potency [3] | Potency [4] | outcome [5] | Potency [6] | outcome [17] | Potency [11] | Potency [12] | Potency [13] | Potency [14] | outcome [15] | outcome [16]

CC#Cc1cc(C)nc(Nc2ccccc2)n1
inactive: outcome [1] | Potency [2] | Potency [3] | outcome [5] | Potency [6] | Potency [7] | Potency [11] | Potency [13] | Potency [14] | outcome [15] | outcome [16]

Oc1ccc2c3c1O[C@H]1[C@@H](O)C=C[C@H]4[C@@H](C2)NCC[C@@]341
active: Potency [6] 28.1 µM | Potency [8] 1.99 µM
inactive: outcome [1] | Potency [2] | Potency [18] | Potency [4] | outcome [5] | outcome [17] | Potency [9] | Potency [11] | Potency [12] | Potency [13] | outcome [15]

Reference: PubChem BioAssay (Tox21)
